From PubChem
Only some compounds are listed: those with a hit (about 6.4% of all), similar ones and a draw of the others.
RORg inh = blocks mouse ROR gamma transcriptional activity; Drosophila S2 Gal4-RORgamma UAS-luciferase reporter, 20 h; hit rate 5.4% among 310,000; P51450; Potency, µM (top dose mostly 53.6 µM), for the others: top-dose activity change, negative = inhibition, actives largely listed as inhibitors; also: nearly all actives have a fitted effect of over 60% in size
Target sequence (P51450 whole entry, looked up, the tested form may be a part): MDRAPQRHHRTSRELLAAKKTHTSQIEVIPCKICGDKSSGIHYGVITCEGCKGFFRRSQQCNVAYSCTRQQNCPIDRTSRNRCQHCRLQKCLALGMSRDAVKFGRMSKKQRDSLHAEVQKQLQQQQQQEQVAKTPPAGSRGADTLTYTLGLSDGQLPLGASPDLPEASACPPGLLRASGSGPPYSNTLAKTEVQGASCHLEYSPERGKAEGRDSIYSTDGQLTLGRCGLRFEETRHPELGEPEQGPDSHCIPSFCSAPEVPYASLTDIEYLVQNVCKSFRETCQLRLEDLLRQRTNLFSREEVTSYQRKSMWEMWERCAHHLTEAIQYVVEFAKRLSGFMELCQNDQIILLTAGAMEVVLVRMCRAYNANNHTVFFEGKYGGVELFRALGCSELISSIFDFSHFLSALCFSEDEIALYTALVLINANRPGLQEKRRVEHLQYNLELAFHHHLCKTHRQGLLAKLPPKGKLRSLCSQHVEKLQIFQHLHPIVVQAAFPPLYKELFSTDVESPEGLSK
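Schneider cells (Drosophila), stable Gal4 DBD–ROR gamma + UAS-luc; 1 hr cmpd preincubation; Cu2+ induction 700 uM final; 20 hr ambient; luminescence.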
Gal4-VP16 FLuc = Gal4-VP16 reporter inhibition counter-screen. Drosophila S2 Gal4-VP16 UAS-luciferase, luminescence, 20 h. Potency, µM (series often up to 53.6 µM), without a hit: at the top dose activity, negative = inhibition, hits mostly inhibitors. AID 2546. hit rate 3.5% among 310,000;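 also: Gal4-VP16 expression switched on by copper sulfate through the metallothionein promoter; nearly all actives have a fitted effect of over 50% in size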
KinaseGlo FLuc = blocks Kinase-Glo luciferase, a counter-screen artifact; Q27757; Kinase-Glo luciferase, ATP luminescence, 8 min; Potency, µM (highest dose often 38.3 µM), without a hit: at the highest dose activity change, negative = inhibition, usual class: inhibitors; hit rate 0.28% among 200,000; AID 1379; also: nearly all actives have a fitted effect of over 60% in size
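Kinase-Glo luciferase light output from ATP and luciferin was measured with 10 uM ATP, within the enzyme's linear range. Buffer: 50 mM imidazole pH 7.2, 50 mM KCl, 7 mM MgCl2, 0.01% Tween 20, 0.05% BSA; luminescence read after 8 min at ambient temperature.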
* = called active by the depositor; ? = inconclusive; . = no result given; [ ] = dose if it differs, or a comment. Calls follow the shape of the dose curve; as a rule, active = well fitted curve in the direction sought with a large enough effect; inconclusive = small, poorly fitted or top-dose-only effect, or another doubt; inactive = no such curve, though single readings can be large; an effect the other way counts as inactive or inconclusive. % is scaled to controls: 0 for no effect and ±100 for the full control effect; potency is read from the fitted curve at half-maximal effect.

SMILES | RORg inh | Gal4-VP16 FLuc | KinaseGlo FLuc
Fc1ccc(CO/N=C2\CCCc3nonc32)cc1 | 50% | -21% | -5%
O=S(=O)(N/N=C1\CC(c2ccccc2)Oc2ccccc21)c1ccccc1 (centres undefined) | 38% | -12% | 2%
NS(=O)(=O)c1ccc(CNC(=S)NC2CCCC2)cc1 | 2% | -10% | -2%
CC1CC1C(=O)Nc1nc2ccc(S(C)(=O)=O)cc2s1 (centres undefined) | 42% | -17% | .
COc1ccc(C(=O)Nc2ccc3c(c2)C(=O)N(C)C3=O)cc1OC | -2% | ? | .
COC(=O)CSc1nnc(CNC(=O)c2cc(OC)cc(OC)c2)n1-c1ccc(F)cc1 | 10% | -7% | 0%
Cc1ccc(N2CCN(C(=S)Nc3ccccc3C)CC2)cc1 | 10µM* | ? | .
O=C(CN1CCN(c2ccccc2)CC1)Nc1ccccc1Cl | 21% | 23% | 0%
Fc1ccc(Cn2cnc3ccccc32)cc1 | -34% | 23% | 2%
O=C1CC(C2CCCO2)C(=O)N1c1ccccc1 (centres undefined) | 10% | -6% | -1%
COC(=O)C(CC(=O)c1ccc(Br)cc1)n1cccn1 (centres undefined) | -35% | 0% | .
Cc1nc2ccccn2c1C(=O)/C=C/c1cccc([N+](=O)[O-])c1 | 8% | 18%[10 µM] | 1%
Cc1ccc(C(=O)/C=C/Nc2ccccc2C(N)=O)o1 | -29% | 11% | ?
Clc1ccc(-c2csc3ncnc(NCCN4CCOCC4)c23)cc1 | -1% | -10% | 6%
COC(=O)CCCn1c(C)cc(C(=O)CCl)c1C | 8.9µM* | -80% | -1%
CC1=NN(C(=O)c2ccccc2Cl)C(O)(c2cccnc2)C1 (centres undefined) | ? | ? | 2%
CCn1cc(C(=O)O)c(=O)c2cc(F)c(N3CCN(C(=S)NC(=O)c4cc(OC)cc(OC)c4)CC3)cc21 | 2.5µM* | 6.3µM* | .
O=C(NCc1cccnc1)C(=O)N/N=C/c1ccc([N+](=O)[O-])cc1 | 36% | -6% | 1%
COc1ccc(C(=O)O)cc1S(=O)(=O)NCc1ccccn1 | -1% | -4% | .
Cc1nc(C)n(CC(C)C(=O)N2CCN(S(=O)(=O)c3ccc(Cl)cc3)CC2)n1 (centres undefined) | -11% | 3% | .
Brc1ccc(-c2ccc(/C=N/Nc3nncc(-c4ccccc4)n3)o2)cc1 | 0.89µM* | 1.3µM* | -3%
COc1ccc(CNC(=O)CSc2cccc3cccnc23)cc1 | 21% | -14% | .
C/C(=N\NC(=O)c1ccoc1C)c1ccc(Cl)s1 | 11µM* | 10µM* | .
CCCCCCCCCCOC(=O)Cn1c(COc2ccccc2C)[n+](C)c2ccccc21 | ? | 16µM* | .
COc1ccc(S(=O)(=O)N(CCO)c2ccccc2CN(C)CC=Cc2ccc(Cl)cc2)cc1 | -40% | 14µM* | 3%[39.9 µM]
SMILES | RORg inh | Gal4-VP16 FLuc | KinaseGlo FLuc
COc1ccc(NC(=O)COc2cccc3c2CCN(C)C3=O)c(OC)c1 | 5% | -8% | .
COc1ccc2c(c1)C(=O)[C@@H](OC(=O)Nc1ccc(C)c(Br)c1)[C@H](c1ccc(OC)c(Br)c1)O2 | 22% | -17% | 2%
CCOC(=O)c1ccc(NC(=O)CN2CCN(CCN=CC3=C(O)CC(C)(C)CC3=O)CC2)cc1 | -12% | -6% | 7%
O=C(O)c1cccc(N/N=C/c2cc(Br)cc(Br)c2O)c1 | ? | -17% | -3%
C/C(Cn1nnc([N+](=O)[O-])n1)=N\NC(=O)c1ccccc1O | 5.6µM* | ? | .
O=C(CCl)N1CCCC1c1ccc2c(c1)OCCO2 (centres undefined) | 4.5µM* | ? | .
COc1cc(NC(=S)NCc2cccnc2)cc(OC)c1 | ? | -7% | -2%
O=C(/C=C/c1ccco1)NC(=S)Nc1ccccc1N1CCCC1 | ? | ? | 1%
Cc1ccc(N/C(SCc2ccccc2C)=C(/C#N)C(=O)NCc2ccco2)cc1C | -29% | -3% | 0%
CCCc1cc(C(=O)N2CCCC(Nc3ccc(C)c(C)c3)C2)n(C)n1 (centres undefined) | 27% | 0% | .
Cc1ccc(NC(=O)c2ccc(Cl)cc2[N+](=O)[O-])nc1 | -23% | -2% | 0%
COc1c(C=O)c(=O)[nH]c2c(OC)cccc12 | 5% | -7% | -2%
O=C(N/N=C/c1ccco1)c1cc([N+](=O)[O-])cc([N+](=O)[O-])c1 | 5.6µM* | 10µM* | 2%
CSC(SC)=C(C#N)C(=O)c1ccccc1 | -74% | 11µM* | .
CC(NC(=O)C1CCC(CNS(=O)(=O)c2ccccc2)CC1)c1ccc2c(c1)OCCO2 (centres undefined) | 27% | -3% | 0%
O=C(NC(=S)N1CCOCC1)C12CCC3CC(CC(C3)C1)C2 | 1.3µM* | 1.8µM* | 2%
O=C(/C=C\Nc1ccccn1)c1ccccc1 | 5µM* | 13µM* | ?
COc1cccc(C2=Nn3c(nnc3-c3cc(OC)cc(OC)c3)SC2)c1 | -8% | -7% | .
